Compounds with a hit are over-represented: about 19% of the library has one in this group of screens.
IL1B secr inh – inhibitors of inflammasome signaling (IL-1 beta secretion) | THP-1 LPS/ATP IL-1B secretion, AlphaLISA, 16 h; stronger effect = lower value | activity change, % at 57.5 µM | 360,000 compounds, 4.7% hits; in the data active = activity change below about -50%; inconclusive = mostly about -30% to -49%
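Secreted IL-1B measured by AlphaLISA bead assay after 16 h compound exposure of THP-1 cells; compounds (final up to 57.5 uM) added 1 h before LPS (250 ng/mL) and ATP (1.25 mM) stimulation; lower signal means less secretion.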
ELG1 DNA repair – blocks ELG1-dependent DNA repair in HEK293T cells | 330,000 compounds, 2.3% hits | HEK293T ELG1-luciferase reporter, luminescence, 16 h; DNA damage induced by 5-fluorouridine | Potency, µM (highest dose often 46.1 µM), inactives show top-dose activity change, negative = inhibition, actives largely listed as inhibitors; note: potency is the fitted concentration of half-maximal effect; nearly all actives have a fitted effect of over 55% in size
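HEK293T cells expressing luciferase-tagged ELG1 (2,000/well) received 5-Fluorouridine plus compound or DMSO for 16 hr at 37 °C. Luciferase was read by ONE-Glo luminescence after 30 min at room temperature.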
HT1080 IDH1KD tx – HT-1080 IDH1 knockdown cell toxicity (counter line); Potency, µM (highest dose often 46.1 µM), for inactives: top-dose activity, negative = toxicity, usual class: cytotoxic; 360,000 compounds, 2% hits; HT-1080 IDH1 knockdown viability, ATP luminescence, 48 h; AID 686971;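 note: potency is the fitted concentration of half-maximal effect; 0% = DMSO wells and -100% = cell-free medium wells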
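In this qHTS, HT-1080 cells depleted of IDH1 are exposed for 48 h at 37 °C to compound titrations. Toxicity is scored from CellTiter-Glo luminescence, with DMSO as full viability and medium alone as none.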
DT40 TDP1 no CPT – qHTS for Inhibitors of human tyrosyl-DNA phosphodiesterase 1 (TDP1): qHTS in cells in absence of CPT | AID 686978, 2013 | DT40 Tdp1-/- hTDP1 cells, no CPT, ATP luminescence, 48 h | 420,000 compounds, 15% hits | Potency, µM (doses to about 46.2 µM), for the others: top-dose activity change, negative = growth inhibition, most hits filed as inhibitors; note: potency is the fitted concentration of half-maximal effect; nearly all actives have a fitted effect of over 55% in size
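Luminescent ATP content (CellTiter-Glo) served as the growth readout. Knockout chicken DT40 cells expressing human TDP1 were exposed to compounds without camptothecin for a minimum 48 hr at 37 °C.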
TDP1 cell CPT – growth inhibition of DT40 Tdp1-/-;hTDP1 cells with camptothecin (screen for TDP1 inhibitors); chicken DT40 Tdp1-/-;hTDP1 cells + 20 nM CPT, ATP luminescence, 48 h; Potency, µM (highest dose often 46.2 µM), for the others: at the highest dose activity change, negative = growth inhibition, hits mostly inhibitors; 420,000 compounds, 12% hits; AID 686979; note: potency is the fitted concentration of half-maximal effect; nearly all actives have a fitted effect of over 55% in size
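Cell growth measured by CellTiter-Glo luminescence after a minimum 48 h, 37 C compound exposure with 20 nM CPT in Tdp1-knockout DT40 cells stably expressing hTDP1, seeded 400/well; qHTS titration format.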
HT1080-NT tox – kills 2HG-producing HT-1080-NT fibrosarcoma cells. HT-1080-NT fibrosarcoma viability, CellTiter-Glo ATP luminescence, 48 h. Potency, µM (series often up to 46.1 µM), without a hit: at the highest dose activity, negative = less viability, actives largely listed as cytotoxic. 360,000 compounds, 1.6% hits. AID 686970;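 note: NT is the 2HG producing partner of a matched IDH1 knockdown line; potency is the fitted concentration of half-maximal effect; 0% = DMSO-treated cells and -100% = media-only wells without cells; nearly all actives have a fitted effect of over 55% in size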
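Fibrosarcoma NT cells, 750 per well in 5% FBS RPMI, were exposed to compound for 48 hours. Viability: CellTiter-Glo luminescence.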
An asterisk follows results filed as active; ? = inconclusive; . = no result given; [ ] = another dose, or the depositor's remark. Unless noted, calls come from the whole dose curve; as a rule, active = well fitted curve in the direction sought with a large enough effect; inconclusive = small, poorly fitted or top-dose-only effect, or another doubt; inactive = no such curve, though single readings can be large; an effect the other way counts as inactive or inconclusive. Unless noted, % is set by controls: 0 for no effect and ±100 for the full control effect.

SMILES	IL1B secr inh	ELG1 DNA repair	HT1080 IDH1KD tx	DT40 TDP1 no CPT	TDP1 cell CPT	HT1080-NT tox
CC[C@]12c3[nH]c4cc(-c5ccco5)ccc4c3CCN1C(=O)[C@@H](CC(=O)NCCC1=CCCCC1)C[C@@H]2C(=O)N1CCN(C(=O)C2CC2)CC1	-50.2*	20.6µM*	-19.2%	?	?	-18.7%
Oc1ccc(C[C@H]2CNC(=S)N2CC2CCCN2C[C@H](Cc2ccccc2)N2C[C@H](Cc3ccc(O)cc3)N(CC3CCCCCC3)C2=S)cc1 (stereo partly drawn)	?	.	?	?	?	-22.7%
CCC1CN(CCC(=O)NC2CCOC(C)(C)C2)Cc2cc(OC)ccc2O1 (stereo not drawn)	.	.	.	-5.4%	3.6%[9.04 µM]	.
COc1cc2ncnc(NCc3ccc(C)o3)c2cc1OC	-17.9	-14.9%	0.5%	20.6µM*	?	0.2%
CC(C)NC(=O)c1ccc2c(c1)N(Cc1cccc(Cl)c1)C(=O)c1ccccc1S2=O (stereo not drawn)	.	.	.	?	20.6µM*	.
COc1cccc(N2CCN(S(=O)(=O)c3cc4c(cc3Cl)NC(=O)CO4)CC2)c1	14.3	16.5%	0.4%	-9.9%	8.6%	-1.5%
Cc1nn(C)cc1CNc1nc(C)c(-c2ccn(CC3COc4ccccc4O3)n2)s1 (stereo not drawn)	.	.	.	20.6µM*	?	.
O=C1CN(C(=O)CN2CCN(S(=O)(=O)c3ccccc3)CC2)c2ccccc2N1	2.1	.	11.1%	-15.5%	-23.1%	7.8%
Cc1nc2ccccc2c2oc(C(=O)NCCCN3CC(C)CC(C)C3)cc12 (stereo not drawn)	-18.8	-5.2%	-29.0%	-24.4%	?	-23.5%
CN1CCN(C(=O)c2ccc3c(c2)N(Cc2ccc(Cl)cc2)C(=O)c2ccccc2S3(=O)=O)CC1	.	.	.	?	-29.1%	.
CCCOc1ccccc1C1CC(=O)NC(C)=C1C(=O)OCC(C)C (stereo not drawn)	-11.4	-9.4%	?	16.4µM*	20.6µM*	-12.6%
O=C(CN(c1ccccc1)S(=O)(=O)c1ccc(Cl)cc1)Nc1cccnc1	-11.6	4.8%	-22.6%	-17.9%	2.1%	-21.5%
CC(C)(C)C(=O)Nc1ccc(C(=O)CN2C(=O)NC3(CCOc4ccccc43)C2=O)cc1 (stereo not drawn)	0.0	-21.2%	-3.3%	?	?	1.0%
Cn1nc(-c2ccc(N3CCOCC3)c(NS(=O)(=O)c3ccc(Cl)cc3)c2)c2ccccc2c1=O	8.6	0.9%	18.4µM*	25.9µM*	18.4µM*	?
COc1ccc(OC)c(NC(=O)CSc2ccc(-c3sc(C)nc3C)nn2)c1	.	.	.	13µM*	14.6µM*	.
CCOC(=O)c1cc(-c2ccncc2)nc2c1c(C)nn2C	?	?	?	18.4µM*	?	?
COc1ccc(N2CC(C(=O)Nc3ccccc3-c3nc(-c4ccc(C)cc4)no3)CC2=O)cc1 (stereo not drawn)	.	.	.	-7.3%	-3.4%	.
Cc1n(CC(O)COC2CCCCC2)c2ccccc2[n+]1C (stereo not drawn)	10.6	?	1.4%	13µM*	?	9.7%
CC(C)S(=O)(=O)c1csc(NC(=O)Nc2cc(Cl)ccc2Cl)c1Cl	-101.5*	20.6µM*	-0.4%	?	16.4µM*	1.7%
Cc1ccc(C(=O)NC2CC(C)(C)NC(C)(C)C2)cc1S(=O)(=O)N1CCCCC1	-8.7	2.2%	0.4%	-12.6%	3.5%	-20.8%
COc1cc(/C=N/n2c(C3CCCCC3)n[nH]c2=S)ccc1O	1.1	?	0.0%	-23.6%	-6.3%	-10.0%
C=CCOC(=O)C1=C(C)NC(SCC(=O)Nc2ccc(C)c(Cl)c2)=C(C#N)C1c1ccco1 (stereo not drawn)	-3.4	-0.4%	16.4µM*	29.1µM*	?	18.4µM*
O=C(CC(=O)c1ccccc1)Nc1ccc(Cl)cc1	-77.5*	?	?	?	?	-24.6%
COc1ccccc1NC(=O)CC1S/C(=N/N=C(\C)C2CCCCC2)NC1=O (stereo not drawn)	60.2	?	-18.4%	-20.1%	-25.6%	0.1%
